Reference: the antibiotic and cytotoxicity screens of Wong et al. (2023)
Among all 39,000 compounds or so, about 3,300 (8.5%) were called active. Shown is part of a subset that was picked to be rich in actives.

Tested on: HepG2
Assay: cytotoxicity call (relative viability < 0.9)
Settings: 10 µM

Q: With `COc1ccc(S(=O)(=O)N(C)C[C@H]2Oc3c(NC(=O)Nc4cccc5ccccc45)cccc3C(=O)N([C@@H](C)CO)C[C@H]2C)cc1` as the molecule, how does the cytotoxicity call read?
A: Its cytotoxicity call is “inactive”.

Q: Which cytotoxicity call does the source give for `C[C@@H]1CCCCO[C@H](CN(C)S(=O)(=O)c2ccc(F)cc2)[C@@H](C)CN([C@H](C)CO)C(=O)c2cc(NC(=O)Nc3ccc4c(c3)OCO4)ccc2O1` here?
A: Its cytotoxicity call is “active”.

Q: `CC(C)c1c(O)ccc2c1CCC1C(C)(C=O)CCCC21C` (stereo not drawn) was tested. Which cytotoxicity call did it give?
A: Its cytotoxicity call is “inactive”.

Q: With `COCc1cn(CC[C@H]2CC[C@@H](NC(=O)CCN3CCCCC3)[C@@H](CO)O2)nn1` as the molecule, how does the cytotoxicity call read?
A: The cytotoxicity call was “inactive”.

Q: With `COc1ccc(S(=O)(=O)Nc2ccc3c(c2)CC(=O)N([C@H](C)CO)C[C@@H](C)[C@H](CN(C)C)O3)cc1` as the molecule, how does the cytotoxicity call read?
A: Its cytotoxicity call is “inactive”.

Q: Which cytotoxicity call does the source give for `C[C@H](CO)N1C[C@H](C)[C@@H](CN(C)C(=O)Nc2ccc(C(F)(F)F)cc2)OCCCC[C@H](C)Oc2ccc(NC(=O)CCC(F)(F)F)cc2C1=O` here?
A: The cytotoxicity call was “active”.

Q: With `COc1ccc(S(=O)(=O)N(C)C[C@@H]2OCCCC[C@@H](C)Oc3ccc(NC(=O)Nc4ccc(F)cc4)cc3C(=O)N([C@@H](C)CO)C[C@H]2C)cc1` as the molecule, how does the cytotoxicity call read?
A: Its cytotoxicity call is “inactive”.

Q: For `COc1ccccc1C#Cc1ccc2c(c1)O[C@H](CN(C)Cc1cccnc1)[C@H](C)CN([C@H](C)CO)S2(=O)=O`, which cytotoxicity call is on record?
A: Its cytotoxicity call is “inactive”.

Q: With `C[C@@H]1CN([C@H](C)CO)S(=O)(=O)c2ccc(C3=CCCCC3)cc2O[C@H]1CN(C)Cc1cncnc1` as the molecule, how does the cytotoxicity call read?
A: The cytotoxicity call was “inactive”.

Q: `COCC(=O)N[C@H]1C=C[C@@H](CC(=O)N2CCCCC2)O[C@@H]1CO` was tested. Which cytotoxicity call did it give?
A: Its cytotoxicity call is “inactive”.

Q: Which cytotoxicity call does the source give for `COc1ccc(S(=O)(=O)Nc2ccc3c(c2)C(=O)N([C@@H](C)CO)C[C@@H](C)[C@@H](CN(C)Cc2ccc(C(F)(F)F)cc2)OCCCC[C@@H](C)O3)cc1` here?
A: The cytotoxicity call was “active”.

Q: For `O=C(O)Cn1c(=O)oc2ccccc21`, which cytotoxicity call is on record?
A: Its cytotoxicity call is “inactive”.

Q: Which cytotoxicity call does the source give for `C[C@@H]1CCCCO[C@@H](CN(C)S(C)(=O)=O)[C@H](C)CN([C@H](C)CO)C(=O)c2cc(NS(=O)(=O)c3cn(C)cn3)ccc2O1` here?
A: Its cytotoxicity call is “inactive”.

Q: `COc1ccc(S(=O)(=O)Nc2ccc3c(c2)C(=O)N([C@H](C)CO)C[C@@H](C)[C@@H](CN(C)S(=O)(=O)c2cn(C)cn2)O3)cc1` was tested. Which cytotoxicity call did it give?
A: The cytotoxicity call was “inactive”.

Q: How did the cytotoxicity call turn out when `CC(C)NC(=O)N(C)C[C@H]1Oc2ccc(NS(=O)(=O)c3ccccc3)cc2CC(=O)N([C@@H](C)CO)C[C@H]1C` was run?
A: Its cytotoxicity call is “inactive”.

Q: For `COC(=O)[C@@H](N)Cc1ccc(O)c(O)c1`, which cytotoxicity call is on record?
A: Its cytotoxicity call is “inactive”.

Q: With `CN(C)CC(=O)N[C@H]1C=C[C@@H](CC(=O)O)O[C@@H]1CO` as the molecule, how does the cytotoxicity call read?
A: Its cytotoxicity call is “inactive”.

Q: With `COc1ccc(S(=O)(=O)N(C)C[C@@H]2Oc3c(NS(=O)(=O)c4ccc(F)cc4)cccc3C(=O)N([C@H](C)CO)C[C@H]2C)cc1` as the molecule, how does the cytotoxicity call read?
A: The cytotoxicity call was “inactive”.

Q: For `Cc1cccc(S(=O)(=O)N2C[C@@H](O)COC[C@@H]3O[C@@H](CC(=O)NCCCN4CCOCC4)CC[C@H]32)c1`, which cytotoxicity call is on record?
A: The cytotoxicity call was “inactive”.

Q: With `C[C@@H]1CN([C@@H](C)CO)S(=O)(=O)c2ccc(Br)cc2O[C@@H]1CN(C)C(=O)c1ccncc1` as the molecule, how does the cytotoxicity call read?
A: Its cytotoxicity call is “inactive”.

Q: `Cc1ccc(S(=O)(=O)N(C)C[C@@H]2OCCCC[C@H](C)Oc3ccc(NC(=O)NC4CCCCC4)cc3C(=O)N([C@@H](C)CO)C[C@@H]2C)cc1` was tested. Which cytotoxicity call did it give?
A: The cytotoxicity call was “inactive”.

Q: `Cc1ccc(/C=N/Nc2cnnc(=O)[nH]2)o1` was tested. Which cytotoxicity call did it give?
A: Its cytotoxicity call is “inactive”.

Q: With `Cc1noc(C)c1S(=O)(=O)Nc1ccc2c(c1)C(=O)N([C@H](C)CO)C[C@H](C)[C@H](CN(C)CC1CC1)O2` as the molecule, how does the cytotoxicity call read?
A: The cytotoxicity call was “inactive”.

Q: With `COCC(=O)N(C)C[C@@H]1Oc2cc(C#Cc3cccnc3)ccc2S(=O)(=O)N([C@H](C)CO)C[C@@H]1C` as the molecule, how does the cytotoxicity call read?
A: Its cytotoxicity call is “inactive”.

Q: How did the cytotoxicity call turn out when `S=c1[nH]cnc2nc[nH]c12` was run?
A: The cytotoxicity call was “active”.

Q: `Cc1ccc(S(=O)(=O)Nc2ccc3c(c2)C(=O)N([C@@H](C)CO)C[C@H](C)[C@@H](CN(C)S(=O)(=O)c2ccc(F)cc2)O3)cc1` was tested. Which cytotoxicity call did it give?
A: The cytotoxicity call was “inactive”.

Q: With `C[C@@H]1CN([C@@H](C)CO)C(=O)c2cc(NS(=O)(=O)c3ccc(F)cc3)ccc2O[C@@H]1CN(C)Cc1ccc(Oc2ccccc2)cc1` as the molecule, how does the cytotoxicity call read?
A: Its cytotoxicity call is “active”.

Q: `COc1ccc(CN(C)C[C@H]2OCCCC[C@@H](C)Oc3ccc(NS(=O)(=O)c4ccc(OC)cc4)cc3C(=O)N([C@H](C)CO)C[C@H]2C)cc1` was tested. Which cytotoxicity call did it give?
A: Its cytotoxicity call is “inactive”.

Q: `Cn1c(S(=O)(=O)CC(N)=O)nc2ccccc21` was tested. Which cytotoxicity call did it give?
A: Its cytotoxicity call is “inactive”.

Q: Which cytotoxicity call does the source give for `C[C@@H]1CN([C@@H](C)CO)C(=O)c2c(c3ccccc3n2C)-c2ccccc2CO[C@H]1CN(C)C(=O)c1cc(Cl)cc(Cl)c1` here?
A: Its cytotoxicity call is “inactive”.

Q: With `Cc1cc(C(=O)Nc2cccc3c2O[C@H](CN(C)S(=O)(=O)c2ccc(F)cc2)[C@@H](C)CN([C@@H](C)CO)C3=O)n(C)n1` as the molecule, how does the cytotoxicity call read?
A: The cytotoxicity call was “inactive”.

Q: Which cytotoxicity call does the source give for `C[C@@H](Oc1cc(-n2cnc3ccc(CN4CCN(C)CC4)cc32)sc1C(N)=O)c1ccccc1C(F)(F)F` here?
A: The cytotoxicity call was “active”.

Q: Which cytotoxicity call does the source give for `C[C@@H]1CN([C@@H](C)CO)S(=O)(=O)c2ccc(Br)cc2O[C@H]1CN(C)C(=O)Nc1ccc2c(c1)OCO2` here?
A: Its cytotoxicity call is “inactive”.

Q: `C[C@@H]1CN([C@H](C)CO)S(=O)(=O)c2ccc(C3=CCCCC3)cc2O[C@@H]1CN(C)C(=O)C1CCOCC1` was tested. Which cytotoxicity call did it give?
A: The cytotoxicity call was “inactive”.

Q: `CN(C)CCCNC(=O)C[C@@H]1CC[C@H]2[C@@H](COC[C@@H](O)CN2C(=O)c2cc(Cl)cc(Cl)c2)O1` was tested. Which cytotoxicity call did it give?
A: The cytotoxicity call was “inactive”.

Q: How did the cytotoxicity call turn out when `C[C@@H](O)c1cccc(C(F)(F)F)c1` was run?
A: Its cytotoxicity call is “inactive”.

Q: How did the cytotoxicity call turn out when `C[C@H](CO)N1C[C@H](C)[C@H](CN(C)Cc2ccccc2C(F)(F)F)OCc2ccccc2-c2c(n(C)c3ccccc23)C1=O` was run?
A: Its cytotoxicity call is “inactive”.

Q: How did the cytotoxicity call turn out when `C[C@H]1CN([C@@H](C)CO)S(=O)(=O)c2ccc(C3=CCCC3)cc2O[C@H]1CN(C)C(=O)Cc1ccncc1` was run?
A: The cytotoxicity call was “inactive”.

Q: `O=C(CCCCCCC(=O)Nc1ccccc1O)N/N=C/c1cc(Br)c(O)c(Br)c1` was tested. Which cytotoxicity call did it give?
A: Its cytotoxicity call is “inactive”.

Q: With `COc1ccc(S(=O)(=O)N(C)C[C@H]2OCCCC[C@@H](C)Oc3ccc(NC(=O)Nc4ccc5c(c4)OCO5)cc3C(=O)N([C@H](C)CO)C[C@@H]2C)cc1` as the molecule, how does the cytotoxicity call read?
A: Its cytotoxicity call is “inactive”.

Q: `C[C@H](CO)N1C[C@H](C)[C@@H](CN(C)C(=O)Cc2ccccc2)OCCCC[C@H](C)Oc2ccc(NC(=O)Nc3ccc4c(c3)OCO4)cc2C1=O` was tested. Which cytotoxicity call did it give?
A: The cytotoxicity call was “inactive”.

Q: `C[C@@H]1CN([C@@H](C)CO)C(=O)c2cc(NS(=O)(=O)c3ccc(Cl)cc3)ccc2O[C@@H]1CN(C)Cc1ccc(C(=O)Nc2ccccc2N)cc1` was tested. Which cytotoxicity call did it give?
A: The cytotoxicity call was “active”.

Q: Which cytotoxicity call does the source give for `CCOC(=O)CCCCCC(=O)Nc1ccc2c(c1)C(=O)N([C@H](C)CO)C[C@@H](C)[C@@H](CN(C)S(=O)(=O)c1ccc(C)cc1)OCCCC[C@H](C)O2` here?
A: Its cytotoxicity call is “inactive”.

Q: How did the cytotoxicity call turn out when `C[C@@H]1CN([C@@H](C)CO)C(=O)c2cccc(NS(=O)(=O)c3cn(C)cn3)c2O[C@@H]1CN(C)Cc1ccccc1` was run?
A: Its cytotoxicity call is “inactive”.
